Screens (PubChem)
CHOP inh = CHOP inhibition in unfolded protein response; CHO-K1 CHOP-promoter luciferase, tunicamycin-induced, 15-18 h; inhibition, % at 10 µM; 220,000 compounds, 3.8% hits; AID 2732;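 active = compounds that reduced the stress-induced luciferase reporter signal by more than about 70% of percent inhibition, limit read from the data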;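 also: 0% = tunicamycin plus vehicle and 100% = wells without tunicamycin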
WT yeast gro inh = growth inhibition of WT yeast, mitochondrial fusion screen | 190,000 compounds, 2.1% hits | mitochondrial fusion phenotypic screen, WT strain | inhibition, % at 10 µM; in the data active = inhibition above about 58%; tested in S. cerevisiae
Arbovirus inh = antivirals against arbovirus infection | arbovirus infection cell-based antiviral screen | 200,000 compounds, 0.37% hits | AID 1251 | inhibition, % at 10 µM; in the data active = inhibition above about 30%
L major viab = reduces viability of Leishmania major promastigotes; AID 1063; inhibition, % at 10 µM; resazurin fluorescence viability; 200,000 compounds, 9% hits; in the data active = inhibition above about 50%;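 also: promastigotes grown with compound for 44 hours at 28 °C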
* = called active by the depositor. Sampled rows, rich in hits. Any-hit rate of the full collection: about 12%.

O=C(CCCOc1ccc(Cl)cc1Cl)N/N=C/c1ccc(Cl)cc1 was read as CHOP inh 57, WT yeast gro inh 20, Arbovirus inh 18 and L major viab -3.
For Cc1cccc(NC(=O)N2CCC(c3nc4ccccc4o3)CC2)c1 the results were CHOP inh 38, WT yeast gro inh 16, Arbovirus inh -5 and L major viab 3.
CCc1nc(N2CCCC(C)C2)c2oc3ccccc3c2n1 (centres undefined) was read as CHOP inh 72*, WT yeast gro inh 44, Arbovirus inh -42 and L major viab 8.
`COCCCN(C(=S)Nc1cccc(Cl)c1)C(C)c1ccncc1` (centres undefined) gave CHOP inh 9, WT yeast gro inh -20, Arbovirus inh 3 and L major viab 63*.
`COc1ccc(/C=C2\SC(N3CCc4ccccc4C3)=NC2=O)cc1` gave CHOP inh 13, WT yeast gro inh 62*, Arbovirus inh 17 and L major viab 0.
`C/C(=N/NC(=O)CNC(=O)c1ccncc1)c1ccco1` gave CHOP inh 20.
`CCCN1C(=O)/C(=C/c2ccc(C)o2)SC1=Nc1ccc(OC)cc1` gave CHOP inh 26, WT yeast gro inh -17, Arbovirus inh -9 and L major viab 4.
O=C(O)CCCC(=O)N1CCc2cc(S(=O)(=O)NCc3ccc(F)cc3)ccc21 was read as CHOP inh 3, WT yeast gro inh 0, Arbovirus inh 16 and L major viab -8.
Screening CN(C)c1nc(-c2ccccc2)c2cnn(Cc3ccccc3)c2n1 returned CHOP inh 60, WT yeast gro inh 29, Arbovirus inh 10 and L major viab 63*.
`COc1ccccc1NC(=S)N1CCN(Cc2ccccc2)CC1` gave CHOP inh 5, WT yeast gro inh -6, Arbovirus inh 12 and L major viab 83*.
`CC1=NN(c2nc3ccccc3[nH]2)C(=O)C1Cc1ccccc1` (centres undefined) gave CHOP inh -2.
`O=C(NCCCn1ccnc1)/C(=C\c1cccs1)NC(=O)c1ccco1` gave CHOP inh 49, WT yeast gro inh -16, Arbovirus inh -3 and L major viab 56*.
For COc1ccc(OC)c(/C=N/NC(=O)c2ccc(N(C)S(=O)(=O)c3ccccc3)cc2)c1 the results were CHOP inh -24, WT yeast gro inh -5, Arbovirus inh -10 and L major viab 99*.
For CN1CCC(N(C)C(=S)NC(=O)c2cc(-c3cccc(Br)c3)nc3ccccc23)CC1 the results were CHOP inh -32, WT yeast gro inh 38, Arbovirus inh 2 and L major viab 19.
`CC1CCc2c(C(=O)NCCCN3CCOCC3)csc2C1` (centres undefined) gave CHOP inh 15, WT yeast gro inh 9, Arbovirus inh -3 and L major viab 93*.
For O=C(c1ccccc1)N1CCN(C(=S)NCc2ccc3c(c2)OCO3)CC1 the results were CHOP inh 5, WT yeast gro inh -2, Arbovirus inh 4 and L major viab -8.
`C=CCNCCCOc1ccc(C(C)(C)c2ccccc2)cc1` gave CHOP inh 2, WT yeast gro inh 51, Arbovirus inh -35 and L major viab 100*.
Screening Cc1ccc(S(=O)(=O)Nc2ccccc2-c2ccccc2NS(=O)(=O)c2ccc(C)cc2)cc1 returned CHOP inh 25, WT yeast gro inh 62*, Arbovirus inh -27 and L major viab 96*.
Screening CCc1nnc(NC(=O)CSc2nc3cccnc3n2Cc2ccccc2)s1 returned CHOP inh 11, WT yeast gro inh -11, Arbovirus inh 3 and L major viab -1.
`COc1ccc(OCC(=O)NCCCN2CCOCC2)cc1` gave CHOP inh -18, WT yeast gro inh -15, Arbovirus inh 7 and L major viab 16.
For COc1ccc(Br)cc1CN(C)C(C)C(=O)Nc1cc([N+](=O)[O-])ccc1OC (centres undefined) the results were CHOP inh 22, WT yeast gro inh 38, Arbovirus inh -2 and L major viab 2.
CC(C)(C)NC(=O)C(OC(=O)c1cccs1)c1ccc(C#N)cc1 (centres undefined) was read as CHOP inh 19, WT yeast gro inh 1, Arbovirus inh -2 and L major viab 7.
Screening COc1ccc2oc(C(=O)OCC(=O)NCCN3C(=O)CSC3=O)c(C)c2c1 returned CHOP inh 23, WT yeast gro inh -8, Arbovirus inh -2 and L major viab -6.
CCOc1cccc(OCCCCN2CCOCC2)c1 was read as CHOP inh 16, Arbovirus inh -11 and L major viab 93*.
Screening Cc1cccc(S(=O)(=O)c2c(N)n(/N=C/c3ccco3)c3nc4ccccc4nc23)c1 returned CHOP inh 18, WT yeast gro inh 3, Arbovirus inh 2 and L major viab 53*.
For CC1CCC(C(C)C)C(OCC(O)CNC(C)C)C1 (centres undefined) the results were CHOP inh 6.
